Assay outcomes deposited in PubChem BioAssay by National Center for Advancing Translational Sciences (NCATS).
HPGD inh – qHTS Assay for Inhibitors of HPGD (15-Hydroxyprostaglandin Dehydrogenase). 15-hydroxyprostaglandin dehydrogenase [NAD(+)] (Homo sapiens), P15428. purified HPGD, NADH fluorescence kinetic, PGE2 substrate. Potency, µM, inactives show at the top dose activity change, negative = inhibition, usual class: inhibitors. actives 4.3% (n = 150,000); active = well fitted inhibition curve with a large enough effect, not every such curve was filed as active; inconclusive = small, poorly fitted or top-dose-only effect, or another doubt; inactive = no such curve, though single readings can be large or run the other way; note: potency is the fitted concentration of half-maximal effect; % is set by controls: 0 for no effect and ±100 for the full control effect
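20 nM HPGD preincubated 15 min at room temperature with compound in 50 mM Tris-HCl pH 8, 0.01% Tween 20. Started with 1 mM NAD+ and 30 uM prostaglandin E2; NADH fluorescence (360/450 nm) read 5 times over 30-s intervals, last minus first.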
HttQ103 aggreg – qHTS Multiplex Assay to Identify Dual Action Probes in a Cell Model of Huntington: Aggregate Formation (GFP); PC12 HttQ103-GFP aggregates, Acumen cytometry, 40 h; Potency, µM (titrated, usually from 46.1 µM), for the others: at the highest dose activity change, negative = inhibition, usual class: inhibitors; actives 1.1% (n = 220,000); note: potency is the fitted concentration of half-maximal effect; % is set by controls: 0 for no effect and ±100 for the full control effect; nearly all actives have a fitted effect of over 60% in size
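Quantitative HTS on tebufenozide-induced (100 nM) PC12 cells stably expressing polyQ103 Huntingtin exon 1–GFP. Reduction of bright GFP aggregates, detected by laser scanning cytometry after lysis, identified actives across the titration.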
HTT cytoprotect – qHTS Multiplex Assay to Identify Dual Action Probes in a Cell Model of Huntington: Cytoprotection (ATP); PC12 HTT-Q103 induced, cytoprotection, ATP luminescence, 40 h; Potency, µM (top dose mostly 56.4 µM), for inactives: cytoprotection (ATP increase), most hits filed as activators; actives 0.14% (n = 230,000); AID 1471, 2008; note: potency is the fitted concentration of half-maximal effect; % of control where 0% means no effect; nearly all actives have a fitted effect of over 45% in size
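Compounds added alongside 100 nM tebufenozide, which induces toxic Q103 huntingtin exon 1-GFP in stable PC12 cells; surviving cells quantified by luminescent ATP measurement. Medium: phenol red-free DMEM, 5% equine and 5% calf serum.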
IMPase cell inh – qHTS Assay for Identifying the Cell-Membrane Permeable IMPase Inhibitors. Inositol monophosphatase 1 (Rattus norvegicus), P97697. CHO-M1 cells, IP1 accumulation, HTRF TR-FRET ratio. inhibition (IP1 accumulation), % at 46.1 µM. 120,000 tested, under 10 active; active = well fitted curve in the direction sought with a large enough effect in the signal ratio, not every such curve was filed as active; inconclusive = small, poorly fitted or top-dose-only effect, or a change in a side signal; inactive = no such curve, though single readings can be large or run the other way; the % refers to the signal ratio;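 note: cells stimulated with carbachol in lithium chloride buffer; plate controls were DMSO basal wells for no effect and reference inhibitor wells for full effect; higher means more IMPase inhibition seen as more IP1 and lower FRET ratio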
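CHO-M1 cells (CHO stably expressing M1 receptor), compound up to 46 uM final, stimulated with carbachol (50 uM as added) in buffer with 50mM LiCl, pH 7.4, 30 min at 37C. Cytosolic IP1 read by TR-FRET; AC50 from Hill fits.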
IMPase Li inh – qHTS Assay for Identifying the Cell-Membrane Permeable IMPase Inhibitors: Potentiation with Lithium; actives 0.35% (n = 210,000); Potency, µM (titrated, usually from 59.4 µM), for inactives: top-dose activity, negative = IMPase inhibition, actives largely listed as inhibitors; CHO-M1 cells, IP1 TR-FRET (IP-One), carbachol + lithium; AID 1457, 2008;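 note: IP1 builds up when IMPase is blocked and the TR-FRET signal falls; potency is the fitted concentration of half-maximal effect; plate controls were basal vehicle for no effect and high inhibitor control for full effect; nearly all actives have a fitted effect of over 50% in size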
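Test compounds were applied to CHO-M1 cells previously cultured for 16–30 h at 2000 per well. A small lithium amount accompanied them; after 30 min at 37C, IP1 was quantified by TR-FRET.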
ALDH1A1 inh – qHTS Assay for Inhibitors of Aldehyde Dehydrogenase 1 (ALDH1A1); actives 7.3% (n = 220,000); AID 1030, 2008; Purified ALDH1A1, NADH fluorescence, propionaldehyde substrate; Aldehyde dehydrogenase 1A1 (Homo sapiens), P00352; Potency, µM (highest dose often 75.3 µM), for inactives: at the top dose activity, negative = inhibition, hits mostly inhibitors; active = well fitted inhibition curve with a large enough effect, not every such curve was filed as active; inconclusive = small, poorly fitted or top-dose-only effect, or another doubt; inactive = no such curve, though single readings can be large or run the other way;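 note: potency is the fitted concentration of half-maximal effect; plate controls were no enzyme wells and a reference inhibitor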
Target sequence (P00352 whole entry, looked up): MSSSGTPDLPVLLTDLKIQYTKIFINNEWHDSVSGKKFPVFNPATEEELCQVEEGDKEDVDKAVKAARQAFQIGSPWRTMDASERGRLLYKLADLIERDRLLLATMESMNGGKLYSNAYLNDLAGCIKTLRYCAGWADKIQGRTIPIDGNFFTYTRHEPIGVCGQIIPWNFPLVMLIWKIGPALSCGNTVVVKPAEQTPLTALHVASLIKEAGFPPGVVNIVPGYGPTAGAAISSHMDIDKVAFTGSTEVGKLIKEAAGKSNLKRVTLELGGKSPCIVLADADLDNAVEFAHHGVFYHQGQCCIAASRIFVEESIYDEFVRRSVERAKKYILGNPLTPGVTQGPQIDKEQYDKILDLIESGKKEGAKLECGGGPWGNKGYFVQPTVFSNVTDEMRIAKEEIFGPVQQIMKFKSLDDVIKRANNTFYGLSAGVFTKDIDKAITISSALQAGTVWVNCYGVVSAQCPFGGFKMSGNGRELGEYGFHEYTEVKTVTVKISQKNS
An asterisk follows results filed as active; ? = inconclusive; . = no result given; [ ] = remark or other dose. Sampled rows, rich in hits. Any-hit rate of the full collection: about 9.4%. Unless noted, calls come from the whole dose curve; as a rule, active = well fitted curve in the direction sought with a large enough effect; inconclusive = small, poorly fitted or top-dose-only effect, or another doubt; inactive = no such curve, though single readings can be large; an effect the other way counts as inactive or inconclusive.

SMILES | HPGD inh | HttQ103 aggreg | HTT cytoprotect | IMPase cell inh | IMPase Li inh | ALDH1A1 inh
COc1ccc(-c2ccc(/C=C3/C(=N)N4C=CSC4=NC3=O)o2)c([N+](=O)[O-])c1 | ? | -24.0% | 10.2%[10 µM] | -7.0 | 8.6% | 7.0%
COc1ccc(/C=C2\N=C3CCCCCN3C2=O)cc1 | . | 0.8% | -18.0% | . | 8.6% | ?
O=c1[nH]c(=S)c2c(n1-c1ccccc1)CCC2 | -12.6% | 1.3% | -12.0%[0.074 µM] | ? | 10µM* | 2.0%
CO/N=C/NC(=O)c1c(OC)ccnc1Oc1ccccc1 | -8.5% | 2.5% | -9.3% | -6.9 | 4.1%[38.3 µM] | 6.31µM*
Cc1ccccc1NC(=O)CC1SC(=O)N(c2ccccc2)C1=O (centres undefined) | ? | 26.3% | -13.3% | -4.8 | 23.0%[38.3 µM] | 15.8µM*
NC(=O)CC[C@H](NC(=O)c1ccc(F)cc1)C(=O)OCC(=O)Nc1ccc(N2CCOCC2)cc1 | -5.8% | 10.3% | -2.7%[0.074 µM] | . | 10.6% | 11.2µM*
C=C1C(=O)O[C@@H]2[C@H]3O[C@]3(C)CCC=C(C)CC[C@@H]12 | -4.5% | . | -86.1% | 4.2 | 10.6% | 20µM*
COc1cc2[nH]c(=O)n(Cc3ccccc3Cl)c(=O)c2cc1OC | -4.2% | -3.4% | 10.0% | 5.8 | 17.8%[38.3 µM] | ?
O=C(CN1CCN(c2ccc(Cl)cc2)CC1)Nc1cccc(F)c1 | -0.7% | 13.3% | 11.6% | 5.2 | 11.9%[38.3 µM] | 2.1%
CCOC(=O)c1c(N)sc2c1CCC(CC)C2 (centres undefined) | ? | -7.8% | -3.6% | -10.3 | 16.9%[38.3 µM] | ?
COc1ccc(OC)c(C2CC(=O)N3CN(c4cccc(Cl)c4C)CSC3=C2C#N)c1 (centres undefined) | 7.94µM* | 4.9% | -19.5% | -6.1 | -12.7%[38.3 µM] | 3.16µM*
Cc1ccc(S(=O)(=O)NNC(=O)CCC(=O)Nc2ccccc2)cc1 | -7.1% | -17.2% | -21.1% | 3.3 | -1.3%[38.3 µM] | 4.7%
CC1=C(C(=O)OCC2CCCCC2)C(c2ccc(Cl)cc2Cl)CC(=O)N1 (centres undefined) | . | . | . | -1.6 | . | .
CCn1c(SCC(=O)N2CCN(c3cccc(Cl)c3)CC2)nc2ccccc2c1=O | -18.3% | -6.8% | 16.9%[1.9 µM] | 13.8 | 16.5% | 28.2µM*
Cc1ccnc(NC(c2cccnc2)c2ccc3cccnc3c2O)c1 (centres undefined) | . | -3.0%[9.22 µM] | -187.1% | . | 12.0% | 10µM*
Cc1ccc(-n2c(C)cc(C(=O)CN3CCOCC3)c2C)cc1C | . | -6.4% | -15.4% | . | 3.3% | 8.6%
CCOC(=O)c1c(N)ssc1=S | 25.1µM* | -11.9% | -10.0% | 0.8 | -5.3% | 3.16µM*
O=C(C[N+]1(CC#Cc2ccccc2)CCOCC1)c1ccccc1 | . | 10.7% | 4.1% | . | 15.1% | 4.47µM*
Cc1cccc2cc(C#N)c(SCC(=O)NCC3CCCO3)nc12 (centres undefined) | ? | -0.3% | -16.0%[10 µM] | ? | 0.2% | 3.4%
O=C(O)CCC(=O)Nc1ccc(C(=O)N2CCCCC2)cc1 | 0.708µM* | 29.5% | -11.0% | -3.6 | 7.0%[38.3 µM] | -5.9%
CCOc1ccccc1-c1c2cc(O)c(=O)cc-2oc2cc(O)c(O)cc12 | 17.8µM* | -3.6% | 7.5%[10 µM] | ? | 34.5% | 20µM*
Cc1cnc(C(=O)Nc2ccc(C(=O)N3CCCCC3)cc2)cn1 | 0.282µM* | 7.3% | -5.5% | -1.3 | 4.1%[38.3 µM] | -3.3%
